From PubChem BioAssay (Tox21)
Records with an inconclusive call do not appear. Entries that show only a call come without a potency. Active and inactive are the calls of the source. The call rests on the fitted dose curve; in most records, active means well fitted activation curve with a large enough effect in the signal ratio in the repeat runs (not every such curve was filed as active); inconclusive means weak or mixed curves; inactive means flat fitted curve, though single readings scatter; the % refers to the signal ratio.

test: qHTS assay to identify small molecule agonists of H2AX (AID 1224845); conditions: CHO-K1 phospho-H2AX Ser139 HTRF, 3 h; series mostly up to 154 µM
From the text: National Center for Advancing Translational Sciences [NCATS]
NIH Chemical Genomics Center [NCGC]
U.S. Environmental Protection Agency [EPA]
National Institutes of Environmental Health Sciences [NIEHS]
National Toxicology Program [NTP]
U.S. Food and Drug Administration [FDA]
HTRF phospho-H2AX (Ser139) assay (Cisbio Bioassays, US) enables the quantitative detection of the histone variant H2AX when phosphorylated on serine 139. When double-stranded DNA breaks, either by ionizing radiation or endogenous physiological processes, H2AX becomes phosphorylated at Ser139. This phospho-Ser139 serves as a sensitive biomarker for the detection of such breaks, localizing the site of DNA repair. So, HTRF phospho-H2AX Ser139 is a pertinent assay to study genome stability, the cell cycle, DNA repair, and it serves as a biomarker for cancer, and to understand aging. Wild type CHO-K1 cells were used to identify the inducers of Phospho-H2AX Ser 139 from the Tox21 10K compound collections.
Tox21 Assay Protocol Summary:
The CHO-K1 cells suspended in culture medium containing 10% FBS were dispensed at 1000 cells/ 3 ul/well in 1536-well white wall/solid bottom plates (Greiner Bio-One North America, NC) using a Multidrop Combi (Thermo Fisher Scientific Inc., Waltham, MA). After the assay plates were incubated at 37C overnight, 23 nl of compounds at 15 concentrations (from 5-48 columns) or positive control (from 1 to 4 columns) were transferred to the assay plates using a Pintool station (Wako, San Diego, CA) into each well resulting in a final DMSO concentration of 0.76%. After 3hr incubation at 37C, 1 uL/well Supplemented Lysis buffer (diluted 100 fold blocking reagent in lysis buffer) (HTRF Phospho-H2A.X (S139) Assay kit from Cisbio US Inc., Bedford, MA) was added using a Flying Reagent Dispenser (FRD) (Aurora Discovery, CA). After 10sec spin at 1000 rpm in a plate centrifuge, the assay plates were incubated at room temperature for 30 min. Then followed by the addition of 1 uL/well detection buffer (containing a mixture of two antibodies, one labeled with cryptate, Anti pH2AX (S139)-K and another labeled with d2, Anti H2AX-d2) using FRD. After incubation at room temperature for 24 hr, the time resolved fluorescence at excitation 320 nm and emissions at 665 nm and 620 nm was measured using an Envision plate reader (PerkinElmer, Waltham, MA).
Potency means the concentration at half of the fitted maximal effect.

**Q.** Which Potency does the source give for `CC(C)OCC1CO1` (stereo not given) here?
**A.** Its Potency is “inactive”.

**Q.** For `CCC(=O)Oc1ccc(/C(CC)=C(\CC)c2ccc(OC(=O)CC)cc2)cc1`, which Potency is on record?
**A.** Its Potency is “inactive”.

**Q.** Which Potency does the source give for `O=S1OCCO1` here?
**A.** The Potency was “inactive”.

**Q.** For `NC(=O)Nc1ccc(Cl)c(Cl)c1`, which Potency is on record?
**A.** The Potency was “inactive”.

**Q.** For `CC(=O)OCC(=O)[C@@]12OC(C)(C)O[C@@H]1C[C@H]1[C@@H]3C[C@H](F)C4=CC(=O)C=C[C@]4(C)[C@@]3(F)[C@@H](O)C[C@@]12C`, which Potency is on record?
**A.** Its Potency is “inactive”.

**Q.** Which Potency does the source give for `O=C(CCCCCCCCC#CI)Oc1ccccc1` here?
**A.** Its Potency is “inactive”.

**Q.** With `CCCOC(=O)c1ccc(C(=O)OCCC)nc1` as the compound, how does the Potency read?
**A.** The Potency was “inactive”.

**Q.** For `ON(Cc1ccccc1)Cc1ccccc1`, which Potency is on record?
**A.** Its Potency is “inactive”.

**Q.** For `CC(=O)[C@H]1CC[C@H]2[C@@H]3C[C@H](C)C4=CC(=O)CC[C@]4(C)[C@H]3[C@@H](O)C[C@]12C`, which Potency is on record?
**A.** The Potency was “inactive”.

**Q.** With `CCCCCCOC(=O)CCCCCCCC(=O)OCCCCCC` as the compound, how does the Potency read?
**A.** Its Potency is “inactive”.

**Q.** Which Potency does the source give for `CC(N)CN` (stereo not given) here?
**A.** Its Potency is “inactive”.

**Q.** With `CC1(C)C2=CCCC(C)(C)[C@]23CC[C@H]1C3` as the compound, how does the Potency read?
**A.** The Potency was “inactive”.

**Q.** With `CCOCCn1c(C2CCN(CCc3ccc(C(C)(C)C(=O)O)cc3)CC2)nc2ccccc21` as the compound, how does the Potency read?
**A.** Its Potency is “inactive”.

**Q.** For `CCOC(=O)CC(=O)C(=O)OCC`, which Potency is on record?
**A.** Its Potency is “inactive”.

**Q.** For `O=S(=O)(c1ccccc1)c1ccc(Cl)cc1`, which Potency is on record?
**A.** Its Potency is “inactive”.

**Q.** Which Potency does the source give for `Cc1ccccc1N1C(=O)c2cc(S(N)(=O)=O)c(Cl)cc2NC1C` (stereo not given) here?
**A.** Its Potency is “inactive”.

**Q.** With `CCCCCC=CCC=CCCCCCCCC(=O)OCC` as the compound, how does the Potency read?
**A.** The Potency was 55.2 µM (active).

**Q.** For `Cc1oncc1C(=O)Nc1ccc(C(F)(F)F)cc1`, which Potency is on record?
**A.** The Potency was “inactive”.

**Q.** Which Potency does the source give for `COc1cc2ncnc(Nc3ccc(F)c(Cl)c3)c2cc1OCCCN1CCOCC1` here?
**A.** Its Potency is “inactive”.

**Q.** Which Potency does the source give for `O=C(NCCCN1CCOCC1)c1ccc(Cl)cc1` here?
**A.** The Potency was “inactive”.

**Q.** For `CNC(=S)NC`, which Potency is on record?
**A.** The Potency was “inactive”.

**Q.** Which Potency does the source give for `CC(C)=CC=O` here?
**A.** The Potency was “inactive”.

**Q.** For `COC(=O)[C@@H]1CC2=CC(=O)CC[C@]2(C)[C@@]23O[C@@H]2C[C@@]2(C)[C@@H](CC[C@@]24CCC(=O)O4)[C@H]13`, which Potency is on record?
**A.** The Potency was “inactive”.

**Q.** With `C[C@@H]1C[C@H]2[C@@H]3CCC4=CC(=O)C=C[C@]4(C)[C@@]3(F)[C@@H](O)C[C@]2(C)[C@@]1(O)C(=O)CO` as the compound, how does the Potency read?
**A.** The Potency was “inactive”.

**Q.** With `CCCCCCCCCCCC[N+](C)(C)CC(=O)[O-]` as the compound, how does the Potency read?
**A.** The Potency was “inactive”.

**Q.** With `Cc1oc(C)c(C(=O)Nc2ccccc2)c1C` as the compound, how does the Potency read?
**A.** The Potency was “inactive”.

**Q.** Which Potency does the source give for `Cn1c(=O)c2c(ncn2CC(=O)O)n(C)c1=O` here?
**A.** The Potency was “inactive”.

**Q.** For `CC(=O)N(c1onc(C)c1C)S(=O)(=O)c1ccc(N)cc1`, which Potency is on record?
**A.** Its Potency is “inactive”.

**Q.** For `O=C(CCCN1CCN(c2ccc(F)cc2)CC1)NC1c2ccccc2CSc2ccccc21` (stereo not given), which Potency is on record?
**A.** The Potency was “inactive”.

**Q.** With `Cc1cc(OI)c(C(C)C)cc1-c1cc(C(C)C)c(OI)cc1C` as the compound, how does the Potency read?
**A.** The Potency was “inactive”.

**Q.** For `O=c1[nH]c2ccc(S(=O)CCN3CCC(Cc4ccc(F)cc4)CC3)cc2o1` (stereo not given), which Potency is on record?
**A.** Its Potency is “inactive”.

**Q.** With `O=C(O)c1c(O)c(-c2ccccc2)nc2ccccc12` as the compound, how does the Potency read?
**A.** Its Potency is “inactive”.

**Q.** Which Potency does the source give for `C=CC(=O)NCOCC(C)C` here?
**A.** The Potency was “inactive”.

**Q.** Which Potency does the source give for `O=C1NCCN1` here?
**A.** The Potency was “inactive”.

**Q.** Which Potency does the source give for `CCCCCCOC(=O)C(C)C` here?
**A.** The Potency was “inactive”.

**Q.** For `c1ccc(COCc2ccccc2)cc1`, which Potency is on record?
**A.** The Potency was “inactive”.

**Q.** With `O=C(c1ccc(O)cc1)c1ccc(Cl)cc1` as the compound, how does the Potency read?
**A.** Its Potency is “inactive”.

**Q.** With `OCCSc1ccccc1` as the compound, how does the Potency read?
**A.** Its Potency is “inactive”.

**Q.** With `COCCOC(=O)C1=C(C)NC(C)=C(C(=O)OC/C=C/c2ccccc2)C1c1cccc([N+](=O)[O-])c1` (stereo not given) as the compound, how does the Potency read?
**A.** The Potency was “inactive”.

**Q.** With `CO[Si](C)(OC)OC` as the compound, how does the Potency read?
**A.** Its Potency is “inactive”.
